# PubChem BioAssay AID602385 (Sanford-Burnham Center for Chemical Genomics, 2012)
# Among all 2,300 compounds or so, about 180 (7.8%) were called active. Many of the other results were omitted from the sample, so actives are more common in it than they were. Values without a mark were called inactive.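 The calls were made as follows: active = average inhibition of at least 30% in the single-concentration confirmation test; inactive = the rest.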
# Target: DNA (cytosine-5)-methyltransferase 1 (Homo sapiens) (UniProt P26358)
# Sequence (P26358 504-1616 limits assumed): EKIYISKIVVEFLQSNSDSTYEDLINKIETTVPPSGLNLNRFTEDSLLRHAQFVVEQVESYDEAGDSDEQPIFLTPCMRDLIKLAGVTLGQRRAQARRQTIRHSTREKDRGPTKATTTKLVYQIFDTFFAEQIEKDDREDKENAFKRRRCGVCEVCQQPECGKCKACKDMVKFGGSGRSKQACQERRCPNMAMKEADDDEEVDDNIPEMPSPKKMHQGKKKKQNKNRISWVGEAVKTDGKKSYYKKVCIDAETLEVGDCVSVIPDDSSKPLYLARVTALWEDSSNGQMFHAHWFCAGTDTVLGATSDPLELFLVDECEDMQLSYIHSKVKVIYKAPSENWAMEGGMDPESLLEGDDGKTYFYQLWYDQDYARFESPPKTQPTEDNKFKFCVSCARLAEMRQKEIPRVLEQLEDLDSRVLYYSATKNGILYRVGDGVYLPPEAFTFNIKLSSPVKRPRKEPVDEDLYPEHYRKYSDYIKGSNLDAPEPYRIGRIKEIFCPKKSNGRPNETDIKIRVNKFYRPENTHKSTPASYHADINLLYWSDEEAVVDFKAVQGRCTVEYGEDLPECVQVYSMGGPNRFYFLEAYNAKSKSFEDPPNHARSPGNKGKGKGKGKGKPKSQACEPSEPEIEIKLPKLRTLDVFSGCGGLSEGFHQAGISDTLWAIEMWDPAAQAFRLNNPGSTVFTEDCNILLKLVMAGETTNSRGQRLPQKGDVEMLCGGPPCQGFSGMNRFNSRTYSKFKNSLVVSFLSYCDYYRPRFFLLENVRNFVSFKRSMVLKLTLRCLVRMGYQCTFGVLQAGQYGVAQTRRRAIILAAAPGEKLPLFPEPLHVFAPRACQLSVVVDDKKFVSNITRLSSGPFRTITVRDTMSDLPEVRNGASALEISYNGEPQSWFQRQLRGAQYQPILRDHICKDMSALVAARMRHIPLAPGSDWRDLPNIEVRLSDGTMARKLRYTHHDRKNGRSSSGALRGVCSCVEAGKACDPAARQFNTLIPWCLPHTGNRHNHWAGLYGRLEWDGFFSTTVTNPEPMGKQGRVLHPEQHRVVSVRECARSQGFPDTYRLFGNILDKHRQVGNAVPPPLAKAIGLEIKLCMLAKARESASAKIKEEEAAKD
# Experiment: DNMT1 methyltransferase inhibitor retest, confirmation, biochemical, molecular beacon, fluorescence, single concentration (AID 602385)
# Details: DNMT1 molecular beacon HinP1I cleavage, at 10 µM, hits give high values
row,SMILES,inhibition
1,CC1=C(C(=O)Nc2ccccc2)SCCO1,6.68%
2,O=C1NC(=O)N(Cc2ccco2)C(=O)/C1=C\c1ccc(-c2ccc(F)cc2)o1,8.93%
3,Cc1c(C(=O)O)cccc1-n1c(C)cc(/C=C2\C(=O)NC(=O)N(c3ccc4c(c3)OCO4)C2=O)c1C,35.1% (active)
